Compound activity as filed in PubChem.
Compounds with a hit are over-represented: about 5.6% of the library has one in this group of screens.
ALR inh = inhibitors of human ALR sulfhydryl oxidase, primary screen, biochemical, H2O2 detection, HRP-luminol luminescence, single point. inhibition, % (concentration not given with the values). actives 3.8% (n = 290,000). purified ALR, DTT oxidation;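 active = mean replicate inhibition above about 79%, with every replicate also reaching it, limit read from the data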
Target sequence (P55789 whole entry, looked up): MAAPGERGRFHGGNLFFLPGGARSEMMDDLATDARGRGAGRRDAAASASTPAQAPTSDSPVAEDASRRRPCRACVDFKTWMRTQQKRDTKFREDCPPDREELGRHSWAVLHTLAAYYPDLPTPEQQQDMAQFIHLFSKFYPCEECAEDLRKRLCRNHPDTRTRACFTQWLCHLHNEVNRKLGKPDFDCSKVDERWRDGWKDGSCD
PfM18AAP inh = PfM18AAP inhibitors, malaria aminopeptidase, primary screen, biochemical, QFRET, recombinant enzyme; M18 aspartyl aminopeptidase (Plasmodium falciparum 3D7); H-Glu-NHMec fluorogenic cleavage; AID 1822, 2009; actives 1.2% (n = 290,000); inhibition, % at 7.35 µM;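 active = inhibition above the campaign mean inhibition over all tested compounds plus 3 SD, cut at about 28% in these data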;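 also: 0% = plate median of test compound wells and 100% = 2 mM ZnCl2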
PfGluPho inh = PfG6PD enzyme inhibitors, primary screen, biochemical, fluorescence intensity, uHTS | PfGluPho enzyme, NADPH resazurin-diaphorase fluorescence | actives 0.78% (n = 350,000) | AID 504690, 2011 | inhibition, % at 20 µM;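 active = inhibition reaching at least a set limit at 20 µM in the primary screen, cut at about 59% in these data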;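 also: 0% = DMSO wells with substrate and 100% = DMSO wells lacking glucose-6-phosphate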
H9c2 protect = cardioprotection against H2O2-induced cell death, primary screen, uHTS, H9c2 cells, ATPLite luminescence. H9c2 cardiomyocytes, H2O2 injury protection, 2 h. protection from H2O2 cell death, % at 20 µM. AID 588492, 2011. actives 0.63% (n = 360,000);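 active = compounds giving at least 50% protection of heart cells from peroxide-induced death in the single-dose screen, raw or plate-pattern-corrected value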;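 also: 0% = DMSO wells with peroxide and 100% = DMSO wells without peroxide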
PHOSPHO1 block = PubChem AID 1565 | Phosphoethanolamine/phosphocholine phosphatase (Homo sapiens), Q8TCT1 | recombinant PHOSPHO1, absorbance phosphatase assay | inhibition, % at 13.3 µM | actives 1.1% (n = 290,000); in the data active = inhibition above about 60%
Target sequence (Q8TCT1 whole entry, looked up): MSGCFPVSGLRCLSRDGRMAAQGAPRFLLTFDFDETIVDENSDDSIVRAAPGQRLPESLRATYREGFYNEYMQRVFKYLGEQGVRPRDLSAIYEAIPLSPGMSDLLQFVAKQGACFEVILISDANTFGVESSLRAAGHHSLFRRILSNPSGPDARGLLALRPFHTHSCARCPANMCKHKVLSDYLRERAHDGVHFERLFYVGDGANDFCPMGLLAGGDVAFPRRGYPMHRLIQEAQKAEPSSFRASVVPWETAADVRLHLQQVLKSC
An asterisk follows results filed as active; x = not tested or not shown.

SMILES | ALR inh | PfM18AAP inh | PfGluPho inh | H9c2 protect | PHOSPHO1 block
CC(=O)CCc1ccc(Oc2nc(-c3cccnc3)nc3ccccc23)cc1 | -3.5 | 9.1 | 6.7 | 54.9* | -29.3
CCCOc1ccc(C(=O)Nc2cc(S(=O)(=O)N3CCOCC3)ccc2N2CCOCC2)cc1 | -7.7 | x | -4.7 | 3.8 | x
CCN1CCS/C1=C/C=C/C1=[N+](CC)CCS1 | 96.9* | 5.8 | -3.5 | -13.6 | 0.2
CN(CCNC(=O)C1CCN(S(=O)(=O)c2cnc[nH]2)CC1)Cc1ccccc1 | 14.0 | -6.4 | 2.5 | 7.5 | 8.7
COc1ccc(S(=O)(=O)/N=C2/C=CC(=O)C(C)=C2C)cc1 | x | -32.1 | 62.0* | -3.0 | 10.0
CC(C)(C)OC(=O)N/N=C/c1ccc(N2CCOCC2)s1 | 83.1* | 6.6 | 7.5 | 3.2 | -7.4
NC(=O)c1ccc(NC(=O)CSC(=O)c2ccccc2)cc1 | 98.5* | x | 33.3 | 2.1 | x
COC(=O)CC(=O)CSc1nc2c(cc1C#N)CCC2 | -0.4 | 19.5 | -9.6 | -7.1 | -58.7
Cn1nnnc1SCC(=O)Nc1ccc(N2CCOCC2)cc1 | 14.9 | 0.6 | -3.4 | 0.2 | 37.9
CCn1c(-c2c[nH]c3ccccc23)n[nH]c1=S | 55.2 | 17.7 | 33.9 | -0.7 | 78.9*
O=C(CCNC(=O)c1ccc(Br)cc1)NNC(=O)c1ccccc1 | -9.7 | x | 10.0 | -0.4 | x
COc1ccc(Br)cc1/C=N/n1c(C)nc2ccccc2c1=O | x | 0.1 | 8.4 | -2.4 | -3.4
COc1ccc2c(c1)CO[C@]21O[C@H](CCO)C[C@H](O)[C@H]1O | x | x | x | 3.5 | x
CCOc1ccc(/C=C/C(=O)c2c(O)cc(C)oc2=O)cc1 | 94.8* | -1.2 | -16.2 | -18.2 | 2.6
Cc1nc2ccccc2c(=O)n1/N=C/c1c(O)ccc2ccccc12 | -7.8 | 2.6 | 2.9 | 74.2* | 18.8
COc1ccc(NC2CCCN(C(=O)C3(C)CCCCC3)C2)cc1 (configuration not stated) | 97.3* | 18.9 | 7.6 | 1.7 | 45.3
COC(=O)Nc1ccc(S(=O)(=O)N2CCC(C(=O)N(C)C3CCCCC3)CC2)cc1 | 92.2* | 2.1 | 1.8 | 0.2 | -29.3
C=CCn1c(=N)n(CC(=O)OCC)c2ccccc21 | 99.4* | 2.8 | 3.4 | 9.4 | 12.6
COc1ccc(N(C(=O)Cn2nnc3ccccc32)C(C(=O)NCc2ccco2)c2ccncc2)cc1 (configuration not stated) | x | 4.3 | 5.7 | 3.2 | 40.0
Nc1ncc(-c2ccccc2)n1CC1CCCO1 (configuration not stated) | 5.2 | -1.6 | -15.8 | 61.6* | 17.9
Nc1nc(SCC(=O)NCCO)nc2sc3c(c12)CCCC3 | 2.5 | -2.7 | 7.4 | 4.6 | 19.2
COc1ccc(CCC(=O)OCc2csc(CC(=O)Nc3ccccc3C)n2)cc1 | -9.2 | -15.8 | 10.3 | 6.3 | 22.2
CN(C)S(=O)(=O)c1ccc(-c2cn3ccccc3n2)cc1 | 99.3* | -7.1 | 7.6 | -14.7 | 23.3
COc1ccc([N+](=O)[O-])c(S(=O)(=O)c2ccc(Cl)cc2)n1 | 75.3* | -35.7 | 10.0 | -20.2 | 20.3
Cc1ccc(C(=O)NC(=S)NNC(=O)c2ccccc2O)cc1 | 30.6 | 16.2 | -58.1 | 2.8 | 22.7
SMILES | ALR inh | PfM18AAP inh | PfGluPho inh | H9c2 protect | PHOSPHO1 block
CC1CCN(C(=S)c2ccc(N(C)C)cc2)CC1 | 99.1* | 3.7 | 6.3 | -3.4 | 27.4
C[C@H](NC(=O)c1nc[nH]c1C(=O)NC(c1ccccc1)c1ccccc1)C(=O)OC(C)(C)C | x | -5.3 | 8.6 | 42.6 | 30.4
Cc1ccc(-c2nc(C#N)c(NCCN3CCCCC3)o2)cc1 | 92.4* | -2.6 | -2.6 | -2.3 | -22.8
O=C(CCS(=O)(=O)c1ccccc1)N1CCN(c2ccccc2)CC1 | 98.7* | 2.0 | -3.1 | 3.3 | 32.2
CCOC(=O)CC1(NC(=O)c2cc(COc3cccc(OC)c3)on2)CCCCC1 | -3.6 | 1.5 | 9.1 | -13.0 | 12.0
Cc1ccc(NCN2C(=O)C3C4C=CC(C4)C3C2=O)cc1 (configuration not stated) | 61.5 | -13.4 | 0.0 | -3.7 | 9.6
